Compound activity deposited in PubChem by National Center for Advancing Translational Sciences (NCATS).
An excerpt weighted towards active compounds, which were near 0.69% of everything screened.
Vif-A3G inh: inhibitors of Vif-APOBEC3G interaction. 410,000 compounds, 0.076% hits. Q9HC16. Potency, µM (top dose mostly 46.1 µM), usual class: inhibitors. HeLa A3G-eYFP + Vif (tagged APOBEC3G with the HIV-1 protein that degrades it), YFP fluorescence, overnight; further: nearly all actives have a fitted effect of over 60% in size
Target sequence (Q9HC16 whole entry, looked up): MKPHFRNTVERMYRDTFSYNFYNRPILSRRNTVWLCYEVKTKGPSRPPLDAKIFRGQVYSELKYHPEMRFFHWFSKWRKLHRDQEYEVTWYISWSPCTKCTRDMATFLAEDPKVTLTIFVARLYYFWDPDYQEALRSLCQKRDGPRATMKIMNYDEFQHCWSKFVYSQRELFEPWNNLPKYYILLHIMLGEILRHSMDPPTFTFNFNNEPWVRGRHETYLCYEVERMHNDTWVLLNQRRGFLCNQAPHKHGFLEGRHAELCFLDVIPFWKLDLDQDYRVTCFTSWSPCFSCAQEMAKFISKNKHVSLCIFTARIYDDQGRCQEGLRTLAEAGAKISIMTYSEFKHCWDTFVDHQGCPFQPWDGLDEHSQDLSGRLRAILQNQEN
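HeLa cells stably expressing Vif and C-terminally eYFP-tagged A3G, seeded overnight at 37 deg C, then exposed to compound by pintool overnight at 37 deg C. Rise in yellow fluorescence (Ex 488/Em 500-530, Acumen) marks blocked Vif-driven A3G degradation.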
Vif-APOBEC3F blk: inhibitors of Vif-A3F interaction; HeLa A3F-eYFP + Vif (tagged APOBEC3F with the HIV-1 protein that degrades it), YFP fluorescence increase; AID 602313; Potency, µM (doses to about 46.1 µM); 390,000 compounds, 0.2% hits; further: nearly all actives have a fitted effect of over 65% in size
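HeLa cells stably expressing Vif plus C-terminally eYFP-tagged A3F were seeded, incubated overnight at 37 deg C, dosed with compound, incubated overnight again at 37 deg C. Yellow fluorescence (Ex 488/Em 500-530) reported blocked Vif-mediated A3F-eYFP degradation.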
Abeta yeast res: restores growth of yeast expressing A-beta42 peptide; yeast expressing A-beta42, growth rescue, OD600, 48 h; response scale: 0% DMSO, 100% iron-clioquinol control; Potency, µM (top dose mostly 46.1 µM), usual class: activators; 410,000 compounds, 0.063% hits; AID 1347071; further: nearly all actives have a fitted effect of over 55% in size
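Yeast growth medium received pinned compounds, then yeast cells expressing toxic A-beta were added; plates incubated at 30 C for 48 hr. Growth read as absorbance at 600 nm, normalized to DMSO and equimolar FeCl3 plus clioquinol controls.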
FUS suppressor: rescues growth of FUS-expressing yeast. Potency, µM (titrated, usually from 76.6 µM), actives largely listed as activators. S. cerevisiae FUS-expressing, growth rescue, OD600, 24 h. 390,000 compounds, 0.24% hits; further: nearly all actives have a fitted effect of over 55% in size
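Restored growth of FUS-toxic S. cerevisiae, read as 600 nm absorbance after 24 h at 30C in galactose medium (starting OD 0.005). Controls CP55940 and DMSO.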
PINK1 expr mod: changes PINK1 expression. PINK1 immunofluorescence, high-content cytometry, 24 h. Potency, µM (top dose mostly 76.6 µM), most hits filed as activators. 410,000 compounds, 0.2% hits. AID 624263; active means well fitted activation curve with a large enough effect; inconclusive means small, poorly fitted or top-dose-only effect; cell line not stated here; further: nearly all actives have a fitted effect of over 65% in size
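Compound titrations (5 concentrations, 24 h) on a stable cell line; DMSO and CCCP controls. Endpoint: fixed-cell PINK1 immunofluorescence with mitochondrial, cell and nuclear markers, scanned by microplate cytometer.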
Glioma ERSR ind: inducers of ER stress response in human glioma cells | 420,000 compounds, 0.02% hits | U87-MG GRP78 promoter luciferase reporter, 16 h | Potency, µM, most hits filed as activators; further: series mostly up to about 76 µM; nearly all actives have a fitted effect of over 35% in size
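ERSR induction read as luciferase luminescence (Bright-Glo, 10 min at room temperature) in stably transfected human U87-MG glioma cells exposed to compounds for 16 h, using GRP78 as sensor.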
Hits are given with their value; – = inactive; ? = inconclusive; · = not tested or not shown. Unless noted, the call rests on the fitted dose curve; in most records, active means well fitted curve in the direction sought with a large enough effect; inconclusive means small, poorly fitted or top-dose-only effect, or another doubt; inactive means no such curve, though single readings can be large; an effect the other way counts as inactive or inconclusive.

SMILES	Vif-A3G inh	Vif-APOBEC3F blk	Abeta yeast res	FUS suppressor	PINK1 expr mod	Glioma ERSR ind
Cc1ccccc1-c1ccc(CN2CCc3nnc(C(NS(C)(=O)=O)C(C)C)n3CC2)cc1 (stereo not given)	·	·	·	·	–	–
CCOC(=O)C1CCCCN1S(=O)(=O)c1ccc2c(c1)CC(C)N2C(=O)C1CCC1 (stereo not given)	–	–	·	25µM	–	–
ClCC1NCC(c2ccccc2Cl)c2c1[nH]c1ccccc21 (stereo not given)	?	22µM	–	–	–	–
COc1cccc(=O)c2c(C)n(C)c(C)c12	–	–	–	28µM	–	–
COc1ccc(OC)c(C(=O)N2CCOc3ccc(C(C)(O)CN(C)C)cc3C2)c1 (stereo not given)	·	·	·	·	–	–
O=C(COC(=O)c1ccccn1)Nc1ccccc1OC(F)F	–	?	–	–	–	–
CCC1CN(CC(=O)NCc2cc(C)n(C)n2)Cc2cc(OC)ccc2O1 (stereo not given)	·	·	·	·	–	–
CCN1C(=O)[C@H]2[C@@H](c3ccc(-c4ccc(OC)cc4)cc3)N3CCC[C@@]3(C(=O)OC)[C@H]2C1=O	–	–	–	28µM	–	–
Cc1cnc(C(=O)NCc2c(C)ncc3c2CCN(C(=O)/C=C/c2cccs2)C3)cn1	·	·	·	·	–	–
O=C(c1n[nH]c2c1CCCC2)N1CCOc2ccc(C(O)C3CCCCC3)cc2C1 (stereo not given)	·	·	·	·	–	–
COC(=O)c1cccc(S(=O)(=O)N(Cc2ccco2)Cc2cc3ccc(OC)cc3[nH]c2=O)c1	–	–	–	–	14µM	–
CCN1CCN(C(=O)c2sc3ncnc(NCC4CCCO4)c3c2C)CC1 (stereo not given)	·	·	·	·	–	–
O=C(CSc1nnc(-c2ccncc2)o1)c1cccc([N+](=O)[O-])c1	–	–	–	–	–	–
Cc1cc(N/N=C/c2c(O)ccc3ccccc23)nc(-c2ccccc2O)n1	?	–	–	–	44.7µM	–
C[C@@H]1CC[C@]2(C(=O)O[C@@H]3O[C@H](CO)[C@@H](O)[C@H](O)[C@H]3O)CC[C@]3(C)C(=CCC4[C@@]5(C)C[C@@H](O)[C@H](O)[C@@](C)(C(=O)O[C@@H]6[C@H](O)C[C@@]7(C)C(CC[C@]8(C)C7CC=C7[C@H]9[C@](C(=O)O[C@@H]%10O[C@H](CO)[C@@H](O)[C@H](O)[C@H]%10O)(CC[C@@H](C)[C@@]9(C)O)CC[C@]78C)[C@@]6(CO)C(=O)O)C5CC[C@]43C)[C@@H]2[C@]1(C)O (stereo not given in full)	–	–	–	13µM	–	–
O=C(Nc1ccc(Cl)cc1Cl)[C@@H]1CC=C[C@@H]2CCN(Cc3ccccc3)C(=O)[C@@H]21	–	·	·	·	·	–
COc1cccc(N2CCN(Cc3nc4scc(-c5ccccc5)c4c(=O)[nH]3)CC2)c1	8.9µM	–	–	?	–	–
CC(C)CSC1=NSC2=NC(=O)/C(=C\c3coc4ccccc4c3=O)C(=N)N12	?	22µM	–	–	?	–
CCN1CCCC1CNC(=O)c1cnn(-c2nccc(-c3ccccc3F)n2)c1C (stereo not given)	·	·	·	·	–	–
CN(C)CCCNc1cc(N2CCN(C3CCCCC3)CC2)c2noc3c2c1C(=O)c1ccccc1-3	?	4.5µM	–	–	–	–
Cc1cccc(/N=C/c2sc3ccccc3c2O)n1	–	?	–	–	45µM	–
Cc1cc2c(c(-c3ccc4nc(C)ccc4c3)c1)OC(CNC(=O)Cc1ccn(C)c1)C2 (stereo not given)	·	·	·	·	–	–
COc1cc(=O)n2c(c1C(=O)N(C)Cc1cscn1)CCN(Cc1ccc3c(c1)OCCO3)CC2	·	·	·	·	–	–
COc1cc(N2C(=O)c3ccccc3C2=O)c(Cl)cc1C(=O)OCC(=O)NCc1ccco1	–	–	–	16µM	–	–
C/C(=N\NC(=O)C(C)n1nc(C)c([N+](=O)[O-])c1C)c1ccccc1O (stereo not given)	–	5.6µM	–	·	–	–
O=C(NCCO)c1cn(C2CCCN(Cc3cccc(C(F)(F)F)c3)C2)nn1 (stereo not given)	·	·	·	·	–	–
